High-throughput results as filed in PubChem BioAssay.
A selection: hits, their analogues and other compounds. The true share with any hit is near 3.5%.
Mtb UGM inh: inhibitors of M. tuberculosis UDP-galactopyranose mutase; P9WIQ1; purified UGM, fluorescence polarization probe displacement; inhibition, % at 10 µM; hit rate 0.06% among 320,000; AID 504406; in the data active means inhibition above about 10%, passing the limit was not always enough; inconclusive means no clear call, values can overlap the other calls
Target sequence (P9WIQ1 whole entry, looked up): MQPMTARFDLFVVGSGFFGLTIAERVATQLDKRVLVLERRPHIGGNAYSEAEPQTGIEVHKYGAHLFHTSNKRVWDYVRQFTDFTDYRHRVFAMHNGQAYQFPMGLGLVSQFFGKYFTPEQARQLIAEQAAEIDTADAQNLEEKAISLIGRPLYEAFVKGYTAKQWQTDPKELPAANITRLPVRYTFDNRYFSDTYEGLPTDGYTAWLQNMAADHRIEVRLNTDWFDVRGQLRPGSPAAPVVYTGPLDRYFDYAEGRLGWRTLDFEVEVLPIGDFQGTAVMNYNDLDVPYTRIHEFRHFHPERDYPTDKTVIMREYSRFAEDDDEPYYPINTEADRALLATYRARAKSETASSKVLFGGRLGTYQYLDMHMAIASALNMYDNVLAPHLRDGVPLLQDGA
Rv3671c inh: inhibits the M. tuberculosis serine protease Rv3671c | P9WHR9 | inhibition, % at 5.96 µM | hit rate 0.048% among 320,000 | AID 2606; in the data active means inhibition above about 38%;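 further: extracellular domain of Rv3671c used as enzyme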
Mtb betalactam: beta-lactam sensitization of Mtb H37Rv; M. tuberculosis H37Rv growth with meropenem, percent inhibition; inhibition, % at 25 µM; hit rate 0.27% among 330,000; call rule not given here;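 further: growth measured after seven days incubation then overnight dye step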
GDH-TPI counter-1: GDH-TPI coupled enzyme inhibition counter-screen. GDH-TPI coupled enzyme counterscreen, NADH absorbance. inhibition, % at 4.8 µM. hit rate 1.2% among 360,000. AID 588335; in the data active means inhibition above about 30%
FBA Mtb inh: inhibits M. tuberculosis FBA enzyme | hit rate 2.3% among 360,000 | inhibition, % at 1 µM | purified M. tuberculosis FBA, fluorescence read-out
Mtb FBA inh conf: Mtb FBA inhibition, confirmed | shares compounds with FBA Mtb inh | purified M. tuberculosis FBA, fluorescence read-out | hit rate 78% among 5,600 | inhibition, % at 1 µM
GDH-TPI counter-2: counter-screen for M. tuberculosis FBA inhibitors: GDH-TPI coupled enzyme inhibition | shares compounds with FBA Mtb inh | GDH-TPI coupled enzyme counterscreen, fluorescence | inhibition, % at 1 µM | hit rate 81% among 5,600; in the data active means inhibition above about 10%
Numbers stand for hits; . = inactive; ? = inconclusive; / = no result given; + = active, no number. Unless noted, no stated cut-off is given here; in the data, active means inhibition above about 27%; inactive means the rest.

SMILES	Mtb UGM inh	Rv3671c inh	Mtb betalactam	GDH-TPI counter-1	FBA Mtb inh	Mtb FBA inh conf	GDH-TPI counter-2
CC1CCCN(S(=O)(=O)c2ccc3c(c2)c(=O)nc2ccccn23)C1 (configuration not stated)	.	.	.	.	66	89	65
COC(=O)C1=CN(CCCN2CCCC2=O)C=C(C(=O)OC)C1c1cccs1	.	.	.	.	.	/	/
Oc1ccc(Cl)cc1C=Nc1ccccc1Br	.	.	.	.	.	/	/
Cc1oc(/N=C/c2ccc(O)cc2O)c(C#N)c1C	.	.	.	.	70.9	+	+
Nc1nc2c(ncn2-c2ccccc2)c(=O)[nH]1	/	/	/	.	.	/	/
Cc1ccc(NC(=O)Cn2cc(C(F)(F)F)cc(Cl)c2=O)cc1S(=O)(=O)N1CCCCC1	.	.	.	.	.	/	/
COc1ccc2c(CC(=O)O)cc(=O)oc2c1	.	.	.	.	66.4	+	+
C[C@H]1COc2c(N3CCN(C)CC3)c(F)cc3c(=O)c(C(=O)O)cn1c23	.	.	.	.	55	+	162
CCOCc1cc(CN2CCC(CCC(=O)NC3CC3)CC2)ccc1OC	.	.	.	.	.	/	/
Cc1c(-n2cc(C(=O)O)c(=O)c3cc(F)c(N4CCCC4)c(F)c32)c(=O)n(-c2ccccc2)n1C	.	.	.	.	.	/	/
COc1ccc(NC(=O)Nc2c(O)ccc3ccccc23)cc1	.	.	.	.	.	/	/
CCCC(=O)Nc1ccc2c(c1)C(=O)NC2=O	.	.	.	.	33.0	114.9	88.4
CCc1cc(=O)oc2cc(C)cc(OCC(=O)NC3CCN(Cc4ccccc4)CC3)c12	.	.	.	.	40	.	.
CS(=O)(=O)c1ccc(-c2sc3cc4c(cc3c2C(=O)NN2CCOCC2)OCO4)cc1	.	.	.	37	48	104	85
COc1ccc2oc(C(=O)OCC(=O)N3CCCCC3)c(C)c2c1	.	.	.	.	37	125	113
Cc1cccc(C=Nc2ccccc2C(N)=O)c1	.	.	.	.	36	140	101
CCN(CC)CCN(Cc1cc2cc3c(cc2[nH]c1=O)OCO3)C(=S)NCc1ccco1	.	.	.	.	35.4	.	.
Cc1cccc(C(=O)OCC(=O)N2CCCCCC2)c1O	.	.	.	.	.	/	/
CCC(C)(C)n1nnnc1C(C(C)C)N(Cc1ccco1)Cc1cc2cc3c(cc2[nH]c1=O)OCO3 (configuration not stated)	.	.	.	.	29	52	44
O=C(COC(=O)c1ccccc1)Nc1ccccc1N1CCOCC1	.	.	.	.	.	/	/
O=C(O)C1CCN(S(=O)(=O)c2cccs2)CC1	.	.	.	.	32	57	36
CNc1ncnc2sc(-c3ccccc3)cc12	.	.	.	.	45.6	52.0	35.7
CCOc1ccc(/C=N/n2cc(-c3ccccc3)[nH]c2=S)cc1	.	.	.	.	66.5	89.5	80.1
CCOC(=O)c1c(NC(=O)COC(=O)c2nc(Cl)ccc2Cl)sc(C(=O)NC)c1C	.	.	.	.	.	/	/
N#Cc1ccccc1OCC(=O)OCC(=O)N1CCN(C(=O)c2ccco2)CC1	.	.	.	.	73.9	170.5	147.1
SMILES	Mtb UGM inh	Rv3671c inh	Mtb betalactam	GDH-TPI counter-1	FBA Mtb inh	Mtb FBA inh conf	GDH-TPI counter-2
COc1ccc(CCC(=O)N2CCCC(Nc3ccc(C)c(C)c3)C2)cc1OC (configuration not stated)	.	.	.	.	.	/	/
C[N+]1(C2CCC3CCCC2C3O)CCCC1 (configuration not stated)	.	.	.	.	.	/	/
Cn1nc(C(C)(C)C)c([N+](=O)[O-])c1C(=O)N1CCCCCC1	.	.	.	.	.	/	/
COc1ccc(Cl)cc1C(=O)NN=C1CCCC1	.	.	.	.	.	/	/
CC(C)C(=O)Nc1cc(-c2nc3ncccc3o2)ccc1Cl	.	.	.	.	.	/	/
CCOC(=O)c1oc2ccc(OC)cc2c1NC(=O)CN1CCN(C)CC1	.	.	.	.	40	.	.
CCOC(=O)CCCNC(=O)CN1CCC(c2nc3ccccc3s2)CC1	.	.	.	.	.	/	/
CNC(=O)c1[nH]cnc1C(=O)Nc1cccc(OC)c1	.	.	.	.	71.2	+	198.9
COCCNC(=O)c1c(N)n(CCC2=CCCCC2)c2nc3ccccc3nc12	.	.	.	.	53.7	76.6	56.3
CCOc1ccc2nc(NCCCNS(=O)(=O)c3ccc(F)cc3)c(C#N)cc2c1	.	.	.	.	39.9	.	.
Cc1ccc(C(=O)OCC(=O)N2CCNC2=O)c(C)c1	/	/	/	.	.	/	/
COc1ccc(C2=NN(C(=S)Nc3ccccc3)C(c3ccccc3)C2)cc1 (configuration not stated)	.	.	.	.	.	/	/
Cc1cc(C)cc(N(CC(=O)NC2CCCCC2)C(=O)CNC(=O)c2ccco2)c1	.	.	.	.	.	/	/
CCN(CC)S(=O)(=O)c1ccc(-c2cn3cc(Cl)ccc3n2)cc1	.	.	.	.	31.5	/	+
COCCCN1CN(S(=O)(=O)c2ccc(Cl)cc2)c2nc3ccccc3nc21	.	.	.	.	.	/	/
Cc1ccc(NC(=O)c2ccccc2N(C)S(=O)(=O)c2ccccc2)c(C)c1	.	.	.	.	.	/	/
COc1ccc(-c2oc3ccc(N4CCOCC4)cc3c2C#Cc2ccc(N)cc2)cc1	.	.	.	.	44	49	48
COc1ccc(/C=C(\NC(=O)c2ccco2)C(=O)N2CCCCC2)cc1	.	.	.	.	.	/	/
CC(=O)NC(N(C#N)c1nc(Cl)nc(N(C)C)n1)C(Cl)(Cl)Cl (configuration not stated)	.	.	.	.	.	/	/
CCOc1cc(-c2nnc(-c3ccco3)o2)cc(OCC)c1OCC	.	.	.	.	.	/	/
c1cnc(N2CCN(c3cnccn3)CC2)nc1	.	.	.	.	.	/	/
CCn1c(=O)c2cc(C(=O)NC(C)C)sc2c2ccccc21	.	.	.	.	44.2	/	+
CCNC(=O)COC(=O)c1ccc(-c2nc3ccccc3s2)s1	.	.	.	.	59	+	+
O=C(NCc1ccncc1)/C(=C\c1ccc(F)cc1)NC(=O)c1ccccc1	.	.	.	.	44.8	185.1	151.2
O=C(NCC1CCN(c2ccc(S(=O)(=O)N3CCOCC3)cc2)CC1)Nc1ccccc1F	.	.	.	.	.	/	/
SMILES	Mtb UGM inh	Rv3671c inh	Mtb betalactam	GDH-TPI counter-1	FBA Mtb inh	Mtb FBA inh conf	GDH-TPI counter-2
COc1ccc(C)cc1NC(=O)COC(=O)c1ccc2c(c1)OCCO2	.	.	.	.	.	/	/
CCc1nc2ccc(C(=O)O)cc2nc1CC	.	.	.	.	.	/	/
CC(C)=CCC/C(C)=C/CC/C(C)=C/COc1ccc2ccc(=O)oc2c1	.	.	.	.	30	.	.
Cc1ccc(-c2cc(C(=O)N3CCN(c4ccc(F)cc4)CC3)c3ccccc3n2)o1	.	.	.	.	.	/	/
CCOC(=O)[C@H]1[C@H]2COc3cc(OC)ccc3[C@@H]2N2C(=O)CN(Cc3ccco3)C(=O)[C@@]12C	.	.	.	.	.	/	/
c1ccc(-c2c(-c3ccccc3)n(Cc3ccco3)c3ncnc(NCCCn4ccnc4)c23)cc1	.	.	.	.	.	/	/
Cc1nn(-c2ccccc2)c(C)c1/C=N/NC(=O)c1cc(O)cc(O)c1	.	.	.	.	.	/	/
